A selection: hits, their analogues and other compounds. The true share with any hit is near 2.5%.
p53ts 39C tox: cytotoxicity in p53ts cells at nonpermissive temperature. 130,000 compounds, 1.5% hits. H1299-p53A138V viability at 39C, ATP luminescence, 24 h. Potency, µM (titrated, usually from 46.1 µM), without a hit: at the highest dose activity change, negative = cell killing, actives largely listed as cytotoxic. AID 902; also: nearly all actives have a fitted effect of over 55% in size
p53ts 32C kill: p53ts cell cytotoxicity, permissive temperature | H1299-p53A138V at 32C, ATP luminescence viability, 24 h | Potency, µM (top dose mostly 46.1 µM), without a hit: at the highest dose activity change, negative = cytotoxicity, hits mostly cytotoxic | 130,000 compounds, 0.93% hits;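 also: 0% = DMSO and -100% = full killing by reference compound; nearly all actives have a fitted effect of over 55% in size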
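Viability by ATPlite luminescence after 24 h compound treatment (up to 46 uM) at the permissive 32C. Cells are H1299 carrying p53 A138V. Scale runs from DMSO basal to 100 uM tamoxifen as full kill; AC50 from Hill fits.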
FLuc inh: firefly luciferase inhibition; P08659; purified firefly luciferase, luminescence, 8 min; Potency, µM (series often up to 57.1 µM), for the others: at the highest dose activity change, negative = inhibition, usual class: inhibitors; 72,000 compounds, 2.2% hits; also: nearly all actives have a fitted effect of over 40% in size
Target sequence (P08659 whole entry, looked up): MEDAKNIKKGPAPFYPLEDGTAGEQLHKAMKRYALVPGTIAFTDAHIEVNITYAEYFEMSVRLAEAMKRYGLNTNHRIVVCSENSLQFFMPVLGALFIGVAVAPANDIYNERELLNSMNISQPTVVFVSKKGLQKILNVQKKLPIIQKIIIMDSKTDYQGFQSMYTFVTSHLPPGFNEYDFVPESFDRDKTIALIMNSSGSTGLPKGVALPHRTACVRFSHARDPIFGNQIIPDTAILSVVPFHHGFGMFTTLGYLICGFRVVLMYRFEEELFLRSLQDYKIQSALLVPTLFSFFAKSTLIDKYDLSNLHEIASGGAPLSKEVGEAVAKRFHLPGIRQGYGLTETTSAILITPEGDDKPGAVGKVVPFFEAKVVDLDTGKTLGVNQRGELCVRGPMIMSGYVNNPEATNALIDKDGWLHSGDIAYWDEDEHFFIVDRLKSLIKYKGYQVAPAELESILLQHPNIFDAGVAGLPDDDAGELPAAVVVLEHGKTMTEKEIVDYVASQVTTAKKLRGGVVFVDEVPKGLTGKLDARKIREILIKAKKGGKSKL
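Luminescence read-out after 8 min at room temperature; enzyme reaction used luciferin plus 10 uM ATP (linear range) in imidazole buffer pH 7.2 with KCl, MgCl2, Tween 20 and BSA. Each sample was run as a titration.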
Numbers without * were called inactive; [ ] = another dose, or the depositor's remark. Calls follow the shape of the dose curve; as a rule, active = well fitted curve in the direction sought with a large enough effect; inconclusive = small, poorly fitted or top-dose-only effect, or another doubt; inactive = no such curve, though single readings can be large; an effect the other way counts as inactive or inconclusive. Unless noted, % is scaled to controls: 0 for no effect and ±100 for the full control effect; potency is read from the fitted curve at half-maximal effect.

CNC(=O)[C@@H]1O[C@@H](n2cnc3c(NCc4cccc(I)c4)ncnc32)[C@H](O)[C@@H]1O was read as p53ts 39C tox -18.0%, p53ts 32C kill 6.2% and FLuc inh 2.8%.
Cc1ccccc1N1C(=O)c2cc(S(N)(=O)=O)c(Cl)cc2N[C@H]1C was read as p53ts 39C tox -1.1%[20.6 µM], p53ts 32C kill -3.0%[20.6 µM] and FLuc inh 0.7%[25.5 µM].
Screening COCn1c(-c2cccc(Br)c2)nc2ccccc21 returned p53ts 39C tox -3.3%, p53ts 32C kill -15.6% and FLuc inh -27.1%.
`N#C/C(=C\c1ccc(-c2ccc(F)cc2F)o1)c1nc2ccccc2[nH]1` gave p53ts 39C tox 6.31µM* and p53ts 32C kill 15.8µM*.
Screening O=C(NCc1cccnc1)C1CCN(Cc2cc3ccccc3n2Cc2ccccc2)CC1 returned p53ts 39C tox 4.5% and p53ts 32C kill 10.7%.
Screening COCCn1c(COc2ccc(C)cc2)nc2ccccc21 returned p53ts 39C tox inconclusive, p53ts 32C kill inconclusive and FLuc inh 12.6µM*.
Cc1cc(N2CCN(C)CC2)nc2ccc(NC(=O)Nc3ccccc3Br)cc12 was read as p53ts 39C tox 12.6µM* and p53ts 32C kill 15.8µM*.
`COc1ccc(-c2cnn(-c3ccccc3)c2N)cc1OC` gave p53ts 39C tox 12.7%, p53ts 32C kill 17.7% and FLuc inh -3.5%.
Cn1nnc(-c2ccc(OCc3ccccc3F)cc2)n1 was read as p53ts 39C tox -24.5%, p53ts 32C kill -28.4% and FLuc inh 25.1µM*.
Screening O=C(Cn1c(=O)n(Cc2ccccc2)c(=O)c2sc3ccccc3c21)Nc1ccc(F)cc1 returned p53ts 39C tox 10µM* and p53ts 32C kill inconclusive.
`O=C(C[C@@H](c1ccccc1)N1CCCCC1)c1ccccc1` gave p53ts 39C tox -0.9%[9.22 µM], p53ts 32C kill 2.0%[9.22 µM] and FLuc inh -20.7%[11.4 µM].
For O=C(Nc1nc2ccc(F)cc2s1)c1nc(S(=O)(=O)Cc2ccccc2F)ncc1Cl the results were p53ts 39C tox 5.01µM* and p53ts 32C kill 10µM*.
`CO[C@H]1COC(=O)C/C=C\[C@H](C)COC(=O)[C@@H](C)NC(=O)C/C=C\[C@@H]1C` gave p53ts 39C tox 2.5%[9.22 µM], p53ts 32C kill 3.6%[9.22 µM] and FLuc inh -0.4%[11.4 µM].
Screening C=CCNc1nc(-c2cc3ccccc3o2)cs1 returned p53ts 39C tox inconclusive and p53ts 32C kill 14.1µM*.
For CCc1ccc(CNC(=O)c2cc(-c3ccc(Cl)s3)nc3ccccc23)cc1 the results were p53ts 39C tox 13.2% and p53ts 32C kill -1.5%.
CC1CCCCN1C(=O)CSc1nc2ccccc2nc1Cc1ccccc1 (stereo not drawn) was read as p53ts 39C tox 2.2% and p53ts 32C kill 28.2%.
CCCCN(CCCC)CCCNC(=O)c1cc(-c2ccc(Cl)s2)nc2ccccc12 was read as p53ts 39C tox inconclusive and p53ts 32C kill -12.3%.
O=C(NCc1cccnc1)C1CCN(Cc2cc3ccccc3n2Cc2cccc(Cl)c2)CC1 was read as p53ts 39C tox 12.6µM* and p53ts 32C kill 20.6%.
`CCOC(=O)c1c(C)[nH]c2ccc3c(c12)CN1CCc2cc(OC)ccc2[C@@H]1O3` gave p53ts 39C tox -18.0%, p53ts 32C kill -13.7% and FLuc inh 1.3%.
`Cc1cc(C)n(-c2ccc(C(=O)Nc3ccc4c(c3)OCCO4)cc2)n1` gave p53ts 39C tox inconclusive, p53ts 32C kill inconclusive and FLuc inh 12.6µM*.
`Cc1csc(NC(=O)c2sc3nc(-c4cccs4)ccc3c2N)n1` gave p53ts 39C tox -8.3%, p53ts 32C kill -23.0% and FLuc inh 20µM*.
Cc1cc(N/C=C/C(=O)c2ccc(Br)cc2)no1 was read as p53ts 39C tox 4.0% and p53ts 32C kill -0.5%.
For CCc1ccc(CNC(=O)Cn2nc(C)n3c(cc4cc(C)ccc43)c2=O)cc1 the results were p53ts 39C tox -7.7% and p53ts 32C kill -7.1%.
`Cc1cccc(/C=C(\c2nc3ccccc3[nH]2)S(=O)(=O)c2ccccc2)c1` gave p53ts 39C tox 4.47µM* and p53ts 32C kill 4.47µM*.
For NC(N)=NC(N)=Nc1c(F)c(F)c(F)c(F)c1F the results were p53ts 39C tox -3.5%[9.22 µM], p53ts 32C kill 5.8%[9.22 µM] and FLuc inh 3.2%[11.4 µM].
For CC(=O)c1cccc(NC(=O)c2cccn2-c2nnc(N3CCCCC3)s2)c1 the results were p53ts 39C tox -10.8% and p53ts 32C kill -10.3%.
For COc1cc(-c2nc(-c3ccccn3)no2)cc(OC)c1OC the results were p53ts 39C tox -20.6%, p53ts 32C kill -23.5% and FLuc inh -25.5%.
`CCOc1ccc2nc(-c3ccccc3)[nH]c2c1` gave p53ts 39C tox 5.01µM*, p53ts 32C kill 6.31µM* and FLuc inh 3.16µM*.
`Cc1ccc(NC(=O)c2ccco2)cc1C` gave p53ts 39C tox inconclusive, p53ts 32C kill inconclusive and FLuc inh 15.8µM*.
COc1cccc(NC(=O)CN2C(=O)c3cccc4cccc2c34)c1 was read as p53ts 39C tox 2.9% and p53ts 32C kill -0.2%.
`COc1ccc(-c2[nH]c3ccccc3c2SCCNC(=O)c2ccc(S(=O)(=O)N(C)C)cc2)cc1` gave p53ts 39C tox -3.2% and p53ts 32C kill 5.5%.
`COc1cc2c(C#N)c(N3CCCCC3)nc(N)c2c(N)n1` gave p53ts 39C tox -26.1%, p53ts 32C kill -5.7% and FLuc inh 20µM*.
`Cc1cc(F)ccc1NCc1ccccc1-c1nnc(-c2ccccc2Cl)o1` gave p53ts 39C tox -16.4% and p53ts 32C kill -7.9%.
Cn1ccnc1C[C@@](C)(O)c1ccccc1 was read as p53ts 39C tox -4.8%[9.22 µM], p53ts 32C kill -0.8%[9.22 µM] and FLuc inh 0.6%[11.4 µM].
`C/C=C\C1=C(CO)C(=O)C2O[C@]2(CC=C(C)C)C1=O` (stereo partly drawn) gave p53ts 39C tox 1.9%[9.22 µM], p53ts 32C kill 3.6%[9.22 µM] and FLuc inh 0.6%[11.4 µM].
For Cn1c(/C=N/c2nc3ccccc3[nH]2)nc2ccccc21 the results were p53ts 39C tox inconclusive, p53ts 32C kill 1.7% and FLuc inh -5.0%.
Screening Cc1cc(C)c(NC(=O)Cn2c(=O)n(Cc3ccc4c(c3)OCO4)c(=O)c3ccccc32)c(C)c1 returned p53ts 39C tox 9.1% and p53ts 32C kill 14.9%.
O=S(=O)(Nc1cccc(-c2ccc(N3CCCC3)nn2)c1)c1cc(F)ccc1F was read as p53ts 39C tox -16.9% and p53ts 32C kill -11.9%.
Screening CCCCN(CC)CCNS(=O)(=O)c1cccc2cccnc12 returned p53ts 39C tox -5.4%, p53ts 32C kill 5.1% and FLuc inh -4.9%.
For COC(=O)C1=C(C)NC(C)=C([N+](=O)[O-])[C@@H]1c1ccccc1C(F)(F)F the results were p53ts 39C tox -6.2%, p53ts 32C kill 12.4% and FLuc inh 3.98µM*.
Screening Cc1[nH]c2ccc(Br)cc2c1CCNC(=O)c1cc2ccccc2oc1=O returned p53ts 39C tox 2.5% and p53ts 32C kill 0.3%.
`Cc1ccc(C(=O)O)c(C(=O)Nc2nc(C)cs2)c1` gave p53ts 39C tox 4.0%, p53ts 32C kill 2.1% and FLuc inh 5.3%.
Screening Nc1ccccc1-c1nc2ccccc2[nH]1 returned p53ts 39C tox -29.2%, p53ts 32C kill -23.8% and FLuc inh inconclusive.

Assay outcomes deposited in PubChem BioAssay by National Center for Advancing Translational Sciences (NCATS).
